NOTCH agonist = NOTCH pathway agonism; AID 434982; NOTCH signaling luciferase reporter cells, luminescence; 0.4% of 15,000 active; activation, % at 2.5 µM; in the data active means activation above about 2.2%
S1P1 ag = S1P1 (human) receptor agonism. activation, % at 4.5 µM. S1P1 agonist cell-based reporter assay. 1.5% of 16,000 active; in the data active means activation above about 80%
Luminol counter = luminol signal inhibition, Nox1 inhibitor counter-screen; HRP/luminol/H2O2 chemiluminescence counterscreen; inhibition, % at 6.7 µM; 0.4% of 16,000 active; AID 1823; further: reference of the scale not given here
Nox1 inhibitor = inhibitors of human NADPH oxidase 1 (Nox1); Q9Y5S8; HT29 cells, luminol chemiluminescence ROS; inhibition, % at 6.7 µM; 0.81% of 16,000 active
PME-1 Maybridge = inhibitors of human PME-1 in Maybridge library; Q9Y570; recombinant PME-1, FP-Rh probe fluorescence polarization; inhibition, % at 9 µM; 0.5% of 16,000 active; AID 2291; in the data active means inhibition above about 30%
rat GALR2 ag = GALR2 (rat) receptor agonism; cell-based GALR2 agonist screen; activation, % at 10 µM; 0.5% of 16,000 active; AID 833; in the data active means activation above about 15%
Target sequence (O08726 whole entry, looked up): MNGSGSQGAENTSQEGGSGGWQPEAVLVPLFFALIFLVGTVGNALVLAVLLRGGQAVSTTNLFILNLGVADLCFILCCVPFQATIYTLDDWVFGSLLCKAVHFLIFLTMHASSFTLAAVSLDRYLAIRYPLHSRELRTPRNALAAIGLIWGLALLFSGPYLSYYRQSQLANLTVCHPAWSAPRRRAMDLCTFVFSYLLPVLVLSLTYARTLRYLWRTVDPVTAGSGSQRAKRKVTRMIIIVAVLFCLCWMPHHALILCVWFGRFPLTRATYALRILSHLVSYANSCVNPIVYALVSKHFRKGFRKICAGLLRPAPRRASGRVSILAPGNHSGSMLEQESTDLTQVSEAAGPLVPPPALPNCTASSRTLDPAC
Of the large screens only hits and unclear results are named; the others gave an inactive call. In the library only some 4.1% were active in any assay of this set; here they are far more common. Unless noted, no stated cut-off is given here; in the data, active means inhibition above about 75%; inactive means the rest.

CCOC(=O)C1CCN(c2ccc(C(C)=O)cc2NC(=S)Nc2cc(Cl)ccc2Cl)CC1	NOTCH agonist 5.9
COc1ccc(-c2cc(C(F)(F)F)n3nc(C4CC4)cc3n2)cc1	S1P1 ag 85.0
O=[N+]([O-])c1cccc(-c2c[nH]c(=S)[nH]2)c1	none
OC(CNc1ccc(Cl)cc1)CSc1ccc(Cl)cc1 (stereo not drawn)	none
O=C1c2ccccc2C(=O)N1CC1COc2ccccc2O1 (stereo not drawn)	none
CC(C)(O)C#Cc1ccc(/C=N/OC(=O)c2ccccc2Cl)cc1	none
O=C(Nc1ccc(Cl)cc1Cl)c1cc([N+](=O)[O-])cc2c1-c1ccc([N+](=O)[O-])cc1C2=O	Nox1 inhibitor 100.7
C=CCOc1ccc(C2C(C#N)=C(N)OC3=C2C(=O)CC(C)(C)C3)cc1 (stereo not drawn)	none
CCOC(=O)c1c(C)csc1NC(=O)c1cccs1	rat GALR2 ag 18.6
CCOC(=O)c1nnc2c3c(-c4ccccc4)c(-c4ccccc4)nnc3nn2c1C	S1P1 ag 101.4
CCOC(=O)c1nc(C)sc1-c1ccn[nH]1	none
Cc1ccc(-n2nnnc2SCC(=O)N2CCOCC2)c(C)c1	none
Cc1ccc(NC(=O)C(=O)N/N=C/c2ccc3c(c2)OCO3)cc1C	none
Cn1ccnc1CS(=O)(=O)c1cc(Cl)c(Oc2ccc([N+](=O)[O-])cc2Cl)c(Cl)c1	S1P1 ag 104.5
OC(COc1ccc(N=Cc2ccc(Cl)cc2)cc1)CN1CCCCC1 (stereo not drawn)	none
N#Cc1c(-c2ccncc2)[nH]c(=S)[nH]c1=O	none
O=[N+]([O-])c1c(NCc2ccco2)ncnc1NCc1ccco1	none (no result: NOTCH agonist)
Cc1nc(N)[nH]c(=O)c1Oc1ccc(Cl)cc1	none
Cc1cc(-c2n[nH]c(=S)n2C)nn1-c1ccc([N+](=O)[O-])cc1	S1P1 ag 99.7
CCOC(=O)c1csc(N/N=C2\CCc3ccccc32)n1	PME-1 Maybridge 61.5
CCNC(=O)NC(=O)c1csc([N+](=O)[O-])c1	none
CC(=O)Oc1ccc(OC(C)=O)c2c1[C@@H]1C=C[C@H]2CC1	Nox1 inhibitor 81.0
COc1ccc(C(=O)Nc2nc(-c3ccc(C)c(Cl)c3)c(C)s2)cc1	rat GALR2 ag 17.5
Cc1nn(-c2ccccc2)nc1C(=O)NNC(=O)CSCc1cccc2ccccc12	S1P1 ag 89.4
Cc1ccc(-c2csc3ncnc(NCc4ccco4)c23)cc1	S1P1 ag 86.8
CC(=NCc1ccc2c(c1)OCO2)c1ccccc1O	NOTCH agonist 2.4
FC(F)(F)COc1ccc(OCC(F)(F)F)c(-c2n[nH]c(=S)o2)c1	Luminol counter 87.0
O=C(NC(=O)c1c(F)cccc1Cl)Nc1ncc(C(F)(F)F)cc1Cl	none
N#CC(C#N)=CN1CCCCC1	none
CCOc1c(N2CCN(c3c(OCC)c(=O)c3=O)CC2)c(=O)c1=O	none
COC(=O)c1cc(-c2ccc(OC)cc2)c(-c2ccc(OC)cc2)s1	none
Cn1sc(=O)c2cc(S(=O)(=O)Nc3ccccc3N3CCCCC3)ccc21	rat GALR2 ag 16
COc1ccc(CCNC(=O)c2cccs2)cc1OC	none
CC(=O)Nc1cccc(OCCCNS(=O)(=O)c2ccc(Oc3cccc(Cl)c3C#N)cc2)c1	S1P1 ag 93.4
S=C(NCc1ccco1)Nc1cccnc1	S1P1 ag 119.7
Cc1ccc(CSc2nnc(-c3cnccn3)s2)cc1	S1P1 ag 93.0
O=C(CSc1c(F)c(F)c(F)c(F)c1F)Nc1ccc(C2SCCS2)cc1	PME-1 Maybridge 147
C/C=C/C=N/NC(=O)N/N=C/C=C/C	NOTCH agonist 3.0
O=C1OC2CC3CCC2C1C3 (stereo not drawn)	none
CCn1nc(C)cc1-c1n[nH]c(=S)o1	none
